Drawing on ChEMBL document CHEMBL1961873, “Compounds: GSK PKIS; Assays: Nanosyn kinase panel” (2012), this text covers inhibition for 34 compounds.

The term inhibition denotes the change of the read-out against control, counted positive when it falls.

In this experiment the target is T1, Serine/threonine-protein kinase Nek1 (Homo sapiens) (UniProt Q96PY6).
T1 sequence (whole entry): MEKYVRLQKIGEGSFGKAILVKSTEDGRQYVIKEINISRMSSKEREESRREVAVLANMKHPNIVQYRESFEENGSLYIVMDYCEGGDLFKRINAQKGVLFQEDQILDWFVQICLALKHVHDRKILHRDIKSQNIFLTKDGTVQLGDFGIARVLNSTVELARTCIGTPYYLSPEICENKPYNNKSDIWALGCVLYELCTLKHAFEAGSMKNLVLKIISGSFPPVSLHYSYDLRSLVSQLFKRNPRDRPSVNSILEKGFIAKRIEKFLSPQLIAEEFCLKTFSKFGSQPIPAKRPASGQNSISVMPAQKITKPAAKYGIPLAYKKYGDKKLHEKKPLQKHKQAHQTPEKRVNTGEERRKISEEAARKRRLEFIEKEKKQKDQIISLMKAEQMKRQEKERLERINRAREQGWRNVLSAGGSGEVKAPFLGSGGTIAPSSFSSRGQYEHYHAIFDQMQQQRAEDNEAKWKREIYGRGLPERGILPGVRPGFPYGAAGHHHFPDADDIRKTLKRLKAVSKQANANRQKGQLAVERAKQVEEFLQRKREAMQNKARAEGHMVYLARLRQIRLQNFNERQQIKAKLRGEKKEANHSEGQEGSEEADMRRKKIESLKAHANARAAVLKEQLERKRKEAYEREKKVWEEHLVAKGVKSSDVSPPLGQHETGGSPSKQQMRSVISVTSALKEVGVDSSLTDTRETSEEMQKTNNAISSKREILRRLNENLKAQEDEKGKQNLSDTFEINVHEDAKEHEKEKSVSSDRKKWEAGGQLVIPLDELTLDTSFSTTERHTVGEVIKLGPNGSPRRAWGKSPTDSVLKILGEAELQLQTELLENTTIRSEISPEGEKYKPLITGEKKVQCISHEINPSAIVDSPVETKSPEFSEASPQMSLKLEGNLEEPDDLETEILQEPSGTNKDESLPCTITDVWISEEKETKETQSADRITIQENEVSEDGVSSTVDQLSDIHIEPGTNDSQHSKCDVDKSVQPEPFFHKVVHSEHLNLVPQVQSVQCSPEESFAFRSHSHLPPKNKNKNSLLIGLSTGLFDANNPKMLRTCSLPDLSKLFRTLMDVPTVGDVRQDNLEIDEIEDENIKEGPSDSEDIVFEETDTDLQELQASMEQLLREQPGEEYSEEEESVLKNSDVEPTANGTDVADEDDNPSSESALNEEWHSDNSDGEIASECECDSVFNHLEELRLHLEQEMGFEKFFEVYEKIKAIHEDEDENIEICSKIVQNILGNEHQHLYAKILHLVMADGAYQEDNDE
Particulars: at 1 µM.
Take `CN1CCN(CCCNc2nc3ccc(Oc4ccc(NC(=O)Nc5cc(C(F)(F)F)ccc5F)cc4)cc3[nH]2)CC1`: the inhibition turned out to be 0.88%.

As to `NS(=O)(=O)c1ccc(N/N=C2\C(=O)Nc3ccc(-c4cnco4)cc32)cc1`, the inhibition is -0.1%.

On to `O=C1Nc2ccccc2/C1=C/Nc1ccc(-n2cncn2)cc1`, for which the inhibition was 5.21%.

On to `Cc1nnc(-c2ccc(C)c(-c3ccc(C(=O)NCc4ccc(Cl)cc4)cc3)c2)o1`, for which the inhibition came to 4.54%.

`CN(C)CCCNc1nccc(-c2c(-c3ccc(F)cc3)nn3cc(C(F)(F)F)ccc23)n1`: the inhibition was 4.09%.

For the compound `COc1ccc2ncn(-c3cc(O[C@H](C)c4ccccc4Cl)c(C(N)=O)s3)c2c1`, the inhibition was 24.8%.

`CCS(=O)(=O)c1ccc(OC)c(Nc2ncc(-c3cccc(-c4ccccc4F)c3)o2)c1`: the inhibition stood at 1.67%.

As to `O=C(Nc1n[nH]c2cc(-c3ccccc3)ccc12)C1CC1`, the inhibition was 3.2%.

With `COc1ccc(-c2ccc3c(NC(=O)C4CC4)n[nH]c3n2)cc1`, the inhibition was determined as 2.1%.

With `COc1cc(Nc2ncc3c(C)nc(-c4cccc(C(F)(F)F)c4)n3n2)cc(OC)c1OC`, the inhibition came to 21.8%.

Turning to `Cc1ccc(NC(=O)c2ccoc2)cc1-c1ccc(C(=O)NCC2CC2)cc1`, the inhibition was 0.36%.

As for `Fc1ccc(-c2nc3n(c2-c2ccncc2)CCS3)cc1`, the inhibition was found to be 2.98%.

For `NS(=O)(=O)c1ccc(N/N=C2\C(=O)Nc3ccc(C(=O)NCCCn4ccnc4)cc32)cc1`, the inhibition was found to be 4.83%.

Regarding `CCN(CC)Cc1ccc(Nc2nccc(-c3cnn4ncccc34)n2)cc1`, the inhibition was 4.48%.

As for `NC(=O)c1cc(-c2ccc(F)cc2)cc(-c2ccncc2)c1N`, the inhibition amounted to 1.03%.

`Nc1nccc(-c2c(-c3ccc(F)cc3)ncn2C2CCC(O)CC2)n1` (centres undefined): the inhibition came out at 0.03%.

Regarding `CCc1ccc(Oc2nccc(-c3c(-c4ccc(F)cc4)ncn3C3CCNCC3)n2)cc1`, the inhibition was 1.69%.

For `C#Cc1cccc(Nc2ncnc3ccc(OCCCCNCCS(C)(=O)=O)cc23)c1`, the inhibition is 8.52%.

`NC(=O)c1ccc(Oc2nccc(-c3c(-c4ccc(F)cc4)ncn3C3CCNCC3)n2)cc1`: the inhibition stood at 5.01%.

In the case of `COC(=O)Nc1nc2ccc(Sc3ccc(NC(=O)Nc4cc(C(F)(F)F)ccc4F)cc3)cc2[nH]1`, the inhibition worked out at 1.18%.

In the case of `CCC(=O)Nc1ccc(C)c(-c2ccc(C(=O)NCC3CC3)cc2)c1`, the inhibition was 2.64%.

Consider `COc1cccc(-n2cnc3c(N/N=C/c4ccncc4)ncnc32)c1`, for which the inhibition is 9.07%.

Consider `Cc1ccc(C(=O)NC2CCC2)cc1-c1ccc(C(=O)NCC2CC2)cc1`, for which the inhibition was 3.06%.

In the case of `c1ccc(-c2n[nH]cc2-c2ccnc(-c3ccc(OCCN4CCOCC4)cc3)c2)nc1`, the inhibition is -2.23%.

As for `O=C1NC(=O)C(c2cccc(Cl)c2)=C1Nc1ccc(Cl)c(C(=O)O)c1`, the inhibition is 1.69%.

`C[C@@H](Oc1cc(-n2cnc3ccc(OC4CCN(C)CC4)cc32)sc1C(N)=O)c1ccccc1Cl`: the inhibition was 38.1%.

As for `CS(=O)(=O)CCNCc1ccc(-c2ccc3ncnc(Nc4ccc(OCc5ccccc5)c(Br)c4)c3c2)o1`, the inhibition is 1.93%.

As for `COc1cc(N2CCN(C(C)C)CC2)ccc1Nc1nc(Nc2ccc(F)cc2C(=O)NC[C@@H](O)CO)c2cc[nH]c2n1`, the inhibition worked out at 4.63%.

`Clc1ccc(CNc2nccc(-c3cnn4ncccc34)n2)cc1`: the inhibition turned out to be 19.8%.

On to `COc1cc(Nc2ncc(-c3ccccc3)o2)cc(OC)c1OC`, for which the inhibition was 1.71%.

For the compound `O=C(Nc1n[nH]c2nc(-c3ccc(O)cc3)c(Br)cc12)C1CC1`, the inhibition was 11.2%.

Consider `Fc1ccc(-c2ncn(C3CCNCC3)c2-c2ccnc(Oc3ccc4c(c3)OCO4)n2)cc1`, for which the inhibition was 6.26%.

For the compound `NC(=O)c1cc(-c2ccncc2)cc(-c2ccccc2)c1N`, the inhibition came to 3.27%.

On to `Fc1ccc(-c2ncn(C3CCNCC3)c2-c2ccnc(Oc3ccc(Oc4ccccc4)cc3)n2)cc1`, for which the inhibition amounted to 1.58%.
